Assay outcomes deposited in PubChem BioAssay by National Center for Advancing Translational Sciences (NCATS).
B2AR arrestin: beta2AR (human) beta-arrestin recruitment activity | P07550 | beta-arrestin recruitment to beta2AR, cell-based reporter | Potency, µM (highest dose often 46.1 µM), without a hit: at the top dose activation, hits mostly activators | actives 0.02% (n = 330,000);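 also: potency is read from the fitted curve at half-maximal effect; 0% = DMSO controls and full agonism = EC100 isoproterenol or metaproterenol; nearly all actives have a fitted effect of over 65% in size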
Epigenetic reg: derepresses silenced GFP reporter in murine cells. Potency, µM (series often up to 53.9 µM), for inactives: top-dose GFP activation, usual class: activators. murine LDR cells, GFP reporter derepression, 30 h. actives 0.2% (n = 280,000). AID 1865; also: potency is read from the fitted curve at half-maximal effect; % of control where 0% means no effect; nearly all actives have a fitted effect of over 60% in size
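In this reporter-derepression format, murine cells bearing a silenced integrated CMV-GFP locus incubate with test compound (30 h, 37 C), then are washed and imaged; fluorescent objects of 20–120 um count as induced cells.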
PINK1 modulator: modulators of PINK1 expression. Potency, µM (doses to about 76.6 µM), for inactives: top-dose activation (PINK1 increase), actives largely listed as activators. actives 0.2% (n = 410,000). PINK1 immunofluorescence, high-content cytometry, 24 h; active = well fitted activation curve with a large enough effect; inconclusive = small, poorly fitted or top-dose-only effect; cell line not stated here; also: potency is read from the fitted curve at half-maximal effect; % of control where 0% means no effect; nearly all actives have a fitted effect of over 65% in size
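Stable cell line, 250 cells/well, 12 h attachment; compounds pinned at 5 concentrations, 24 h; CCCP control. Fixed with nuclear dye, primary antibodies 12 h at 10 degrees C, secondary plus cell stain; laser-scanning cytometer read.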
IL-2 act: activates IL-2 in a cell-based reporter assay. AID 652025. activation, % (series mostly up to about 46 µM). IL-2 activation reporter assay, cell-based qHTS; stimulated with anti-CD3/CD4/CD28 beads; in transgenic mouse T cells. actives 0.065% (n = 360,000); in the data active = activation above about 50%; inconclusive = mostly about 30% to 49%; also: 0% is about no effect
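EGFP and DsRed fluorescence is measured by plate cytometry in unstimulated transgenic mouse T cells exposed to compound for 60 minutes, then stimulated 18 hours at 37 degrees C with anti-CD3/anti-CD4 beads plus anti-CD28.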
PKM2 act: activators of human pyruvate kinase M2 | P14618 | purified PKM2, Kinase-Glo ATP luminescence, activation; response scale: 0% is enzyme alone, no compound | Potency, µM (titrated, usually from 57.5 µM), inactives show at the top dose activation, usual class: activators | actives 0.34% (n = 260,000) | AID 1631; also: potency is read from the fitted curve at half-maximal effect; % is scaled to controls: 0 for no effect and ±100 for the full control effect; nearly all actives have a fitted effect of over 55% in size
Target sequence (P14618 whole entry, looked up): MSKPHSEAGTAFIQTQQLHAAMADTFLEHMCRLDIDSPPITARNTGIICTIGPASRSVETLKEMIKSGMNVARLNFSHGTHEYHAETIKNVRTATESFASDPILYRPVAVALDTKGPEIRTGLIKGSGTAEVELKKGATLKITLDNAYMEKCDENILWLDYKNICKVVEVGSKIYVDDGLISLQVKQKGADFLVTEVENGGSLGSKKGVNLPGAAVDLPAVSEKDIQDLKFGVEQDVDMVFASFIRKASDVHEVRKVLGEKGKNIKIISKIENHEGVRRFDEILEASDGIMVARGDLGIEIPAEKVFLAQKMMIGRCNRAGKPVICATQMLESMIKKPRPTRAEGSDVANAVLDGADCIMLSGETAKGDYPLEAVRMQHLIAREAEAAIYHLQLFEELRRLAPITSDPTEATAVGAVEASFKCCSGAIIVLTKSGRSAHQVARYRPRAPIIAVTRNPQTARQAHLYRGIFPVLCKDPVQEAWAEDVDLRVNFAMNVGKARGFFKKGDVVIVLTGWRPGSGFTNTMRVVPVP
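Purified hPK-M2 (>95%) run at intermediate activity with 0.1 mM ADP and 0.5 mM PEP in 50 mM imidazole pH 7.2, KCl, MgCl2; 1 h room temperature. ATP formed read by Kinase-Glo luminescence; normalized to uninhibited and no-enzyme controls.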
HeLa viability: reduces HeLa cell viability in PKM2 activator counter-screen; shares compounds with PKM2 act; HeLa viability, CellTiter-Glo ATP luminescence, 24 h; activity change, negative = cytotoxicity, % at 57.5 µM; 230 tested, under 10 active; AID 1898; also: % of control where 0% means no effect
Parental c127i: parental c127i cell effect of epigenetic modulator hits; shares compounds with Epigenetic reg; mouse c127i parental cells, fluorescent cell count, 30 h; Potency, µM, without a hit: at the highest dose fluorescent cell count, most hits filed as activators; actives 20% (n = 60)
HCC4017 viab: reduces HCC4017 lung cancer cell viability among epigenetic modulators; shares compounds with Epigenetic reg; HCC4017 NSCLC viability, CellTiter-Glo ATP luminescence, 72 h; Potency, µM (top dose mostly 46.1 µM), without a hit: at the top dose activity change, negative = cytotoxicity, most hits filed as cytotoxic; actives 30% (n = 45)
H358 viab: H358 cytotoxicity of epigenetic modulator hits. H358 NSCLC viability, ATP luminescence, 72 h. AID 493074. shares compounds with Epigenetic reg. actives 30% (n = 45). Potency, µM (top dose mostly 46.1 µM), inactives show at the top dose activity change, negative = viability loss, usual class: cytotoxic
Numbers without * were called inactive; ? = inconclusive; . = no result shown; [ ] = dose if it differs, or a comment. The list is not random: actives were taken first. Their share in the collection is about 0.58%. Unless noted, calls follow the shape of the dose curve; as a rule, active = well fitted curve in the direction sought with a large enough effect; inconclusive = small, poorly fitted or top-dose-only effect, or another doubt; inactive = no such curve, though single readings can be large; an effect the other way counts as inactive or inconclusive.

SMILES	B2AR arrestin	Epigenetic reg	PINK1 modulator	IL-2 act	PKM2 act	HeLa viability	others
O=S(=O)(c1ccc2c(c1)OCCO2)N1CCN(c2nc3ccccc3s2)CC1	-0.3%	2.1%	1.1%[38.3 µM]	-1.3	3.98µM*	-8.8
Cc1cc(Cl)ccc1OCC(=O)N1CCOc2ccc(CN3C[C@@H](C)O[C@@H](C)C3)cc2C1	.	.	-0.9%	.	.	.
O=C(NC[C@@H]1CCCN2CCCC[C@H]12)c1cnn(-c2nccc(-c3cc4ccccc4o3)n2)c1C1CC1	.	.	0.9%	.	.	.
COc1ccc(S(=O)(=O)N2CCC(C(=O)NCc3cccc(OC)c3)CC2)cc1	-0.4%	-1.9%	0.3%	-2.4	1.58µM*	0.0
CCOn1c(=O)c[n+]([O-])c2ccccc21	0.4%	10µM*	-1.5%	-1.6	-0.7%	.	Parental c127i=28.0%;HCC4017 viab=-3.1%;H358 viab=-5.2%
COc1ccc(NC(=O)CN(c2ccc([N+](=O)[O-])cc2)S(=O)(=O)c2ccccc2)c(OC)c1	0.1%	0.0%	0.7%	0.6	4.1%	.
COc1cc(F)c(S(=O)(=O)N2CCN(S(=O)(=O)c3ccc4c(c3)OCCO4)CC2)c(F)c1	.	.	.	.	.	-8.3
COCCn1c(=O)c(-c2cccc(C#N)c2)nc2cnc(Oc3ccccc3)nc21	.	.	-0.1%	.	.	.
O=S(=O)(c1ccc2c(c1)OCCO2)N1CCN(S(=O)(=O)c2ccc3c(c2)OCCO3)CC1	0.0%	.	.	.	.	5.5
O=C(Cn1c(=O)n(Cc2ccc(F)cc2)c(=O)c2sc3ccccc3c21)Nc1ccc(F)cc1F	.	?	2.2%	.	.	.	Parental c127i=1.0%
Cc1cccc(NS(=O)(=O)c2cc3c(cc2C)n(C)c(=O)c(=O)n3C)c1	0.1%	.	0.1%	-3.5	0.398µM*	-25.1
N#C/C(=C(/O)COc1ccccc1)c1nc2ccccc2s1	0.1%	-1.5%	?	-0.3	1.8%	.
O=S(=O)(c1ccc2c(c1)OCCO2)N1CCN(S(=O)(=O)c2c(F)ccc(O)c2F)CC1	.	.	.	.	.	-5.9
COc1ccc(S(=O)(=O)N2CCN(S(=O)(=O)c3ccc(OC)cc3)CC2)cc1	-0.1%	.	.	.	.	-3.4
O=C(NCC1CCC2(CCN(Cc3cnn(-c4ccc(F)cc4)c3)CC2)O1)c1ccccc1 (centres undefined)	.	.	0.2%	.	.	.
O=S(=O)(c1ccc2c(c1)OCCO2)N1CCN(S(=O)(=O)c2ccccn2)CC1	0.0%	.	-1.0%	0.2	.	-12.2
Cc1nc(CN2CCN(C(=O)CC3(c4ccccc4Cl)CC(=O)N(C)C3=O)CC2)cs1 (centres undefined)	.	.	-0.2%	.	.	.
O=C(N/N=C/c1ccccn1)c1cc(-c2ccc(Cl)cc2)nc2ccccc12	2.4%	5.01µM*	5.7%	-2.4	-6.4%	.	Parental c127i=3.0%;HCC4017 viab=?;H358 viab=?
CCCc1nc2sc3ccccc3c(=O)c2c(=O)n1Cc1ccc(OC)cc1	-0.6%	-1.0%	20.7%	-3.3	14.8%	.
CC1=NN(c2nc3ccccc3[nH]2)C(=O)C1Cc1ccccc1 (centres undefined)	-0.6%	?	?	-0.2	6.0%	.	Parental c127i=7.0%;HCC4017 viab=4.45µM*;H358 viab=7.91µM*
Cc1csc(SCC(=O)Nc2cc(S(=O)(=O)N3CCOCC3)ccc2N2CCOCC2)n1	2.3%	-1.7%	2.5%	-0.4	-3.0%	.
CCc1ccc(NC(=O)C2CCC(CNS(=O)(=O)c3ccc4c(c3)CC(C)N4C(C)=O)CC2)cc1 (centres undefined)	.	?	3.1%	.	.	.	Parental c127i=1.0%;HCC4017 viab=?;H358 viab=-11.3%
